# Test results from PubChem BioAssay (NCATS).
# Results filed as inconclusive are left out. Calls of active or inactive are those of the source. Calls follow the shape of the dose curve; as a rule, active = well fitted inhibition curve with a large enough effect; inconclusive = small, poorly fitted or top-dose-only effect; inactive = flat fitted curve, though single readings scatter.
# Target: Calcium and integrin-binding protein 1 (Homo sapiens) (UniProt Q99828)
# Experiment: Primary qHTS for Identification of Calcium Integrin Binding Protein 1 (CIB1) Competitor (AID 1508620); also: top concentration of the series differs between compounds
# Settings: CIB1-GST / FITC-alphaIIb peptide fluorescence polarization; series mostly up to 114 µM; activity change, negative = inhibition: at the top concentration
# Method in brief: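 Fluorescence polarization competition: GST-tagged CIB1 (1 uM final) preincubated with compound 15 min at room temperature, then FITC-labelled alphaIIb peptide (100 nM final) added. After 15 min at room temperature, polarization read at Ex 480/Em 540.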
# % is scaled to controls: 0 for no effect and ±100 for the full control effect.
# Calcium and integrin-binding protein 1 (Homo sapiens), sequence (Q99828 whole entry, looked up): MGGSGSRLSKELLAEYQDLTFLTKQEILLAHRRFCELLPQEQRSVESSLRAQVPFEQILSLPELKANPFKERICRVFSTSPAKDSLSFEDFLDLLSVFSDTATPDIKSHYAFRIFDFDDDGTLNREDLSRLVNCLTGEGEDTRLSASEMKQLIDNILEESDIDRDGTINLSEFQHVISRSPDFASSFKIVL
row,Structure (SMILES),"activity change, negative = inhibition"
1,Cc1cnc(-c2ccccc2CO)nc1NCc1ccc(-c2cccnc2)cc1,0.376% (inactive)
2,O=[S+]([O-])(Nc1ccccc1F)c1cccc(NC/C=C/c2ccccc2)c1,2.54% (inactive)
3,Cc1ccc(OCCn2c(CCNC(=O)c3cccnc3)nc3ccccc32)cc1,6.98% (inactive)
4,NC(=O)c1ccccc1-c1noc(-c2ccccc2F)n1,2.46% (inactive)
5,CCOc1ccccc1-c1nnc2n1N=C(c1cccc(OC)c1)CS2,-4.08% (inactive)
6,CC(=O)Nc1sc2c(c1-c1ccc3nsnc3c1)CCNC2,-9.3% (inactive)
7,Cc1ccnc(NC(=S)N2CCN(c3ccc(O)cc3)CC2)c1,-25.3% (inactive)
8,COc1ccnc(NC(=S)N2CCN(c3cccc(C(F)(F)F)n3)CC2)c1,4.68% (inactive)
9,FC(F)(F)c1ccccc1-c1nc(NCc2ccc(Cl)cc2)c2ccccc2n1,0.567% (inactive)
10,COc1ccc(C[C@H](C(=O)O)N2C(=O)c3ccc(C(=O)O)cc3C2=O)cc1,3.91% (inactive)
11,O=C(Nc1cccnc1)c1ccco1,-1.75% (inactive)
12,O=C(O)c1ccc(O)c2ncc(-c3ccc(N4CCOCC4)cc3)cc12,-15.3% (inactive)
13,N#Cc1ccccc1OC1=NS(=O)(=O)c2ccccc21,3.75% (inactive)
14,CC(=O)Nc1sc2c(c1-c1ccc3nonc3c1)CCNC2,-3.99% (inactive)
15,N#Cc1nc(Nc2cc(Cl)cc(Cl)c2)nc(NC2CCCC2)n1,4.14% (inactive)
16,CC1=C(C(=O)Nc2nc3ccccc3s2)C2(CCCC2)N=C(Nc2nc3ccccc3o2)N1,-0.823% (inactive)
17,Cc1cccc(C)c1OCc1cccc(C2Nc3ccccc3C(=O)N2Cc2ccco2)c1 (stereo not given),-0.231% (inactive)
18,O=S1(=O)N=C(Oc2ccccc2Br)c2ccccc21,-1.04% (inactive)
19,O=C1CCCC2=C1C(c1ccc(Cl)cc1)N=C(Nc1nc3ccccc3o1)N2 (stereo not given),5.04% (inactive)
20,COc1ccc(C(=O)N(Cc2ccccc2)Cc2ccccc2)c(O)c1,0.72% (inactive)

row,Structure (SMILES),"activity change, negative = inhibition"
1,N#Cc1cccc(Nc2ncc(-c3cccc4ccccc34)o2)c1,4.15% (inactive)
2,Cc1cc(NS(=O)(=O)c2ccc(NC(=O)Cc3ccc(Cl)c(C(F)(F)F)c3)cc2)no1,-11.6% (inactive)
3,Cc1cc(C)nc(NC(=S)N2CCN(c3ccc(N4CCCC4)nn3)CC2)c1,-0.317% (inactive)
4,Cc1ccc(-c2ccc(=O)n(CC(=O)NCCC3CC3)n2)cc1,3.65% (inactive)
5,CCOC(=O)C1CCN(C(=O)C(C)(C)NC(=O)Nc2ccc3c(c2)CCC3)CC1,-14.6% (inactive)
6,Cc1ccc(NS(=O)(=O)c2ccc3c(ccn3C)c2)cc1C,2.92% (inactive)
7,CC(=O)Nc1sc2c(c1-c1cc3ccccc3[nH]1)CCNC2,-1.67% (inactive)
8,N#Cc1ccc(-c2nc(NCc3ccc(-c4ccnc(C(F)(F)F)c4)cc3)c3ccccc3n2)cc1,13.5% (inactive)
9,COc1ccc(C2Nc3cccc(OC)c3C(=O)N2Cc2ccccc2)cc1COc1ccc(NC(C)=O)cc1 (stereo not given),8.32% (inactive)
10,CC(=O)NC(c1cc(Cl)c2cccnc2c1O)C1CC1 (stereo not given),-18.6% (inactive)
11,O=c1c2ccccc2nc2sc(Nc3ccc(F)cc3)nn12,11.4% (inactive)
12,O=C1CCCC2=C1C(c1ccncc1Cl)N=C(Nc1nc3ccccc3o1)N2 (stereo not given),-14.9% (inactive)
13,CN(C)S(=O)(=O)c1ccc(-c2nc(NCc3ccc(-c4ccnc(C(F)(F)F)c4)cc3)c3ccccc3n2)cc1,12.4% (inactive)
14,O=[S+]([O-])(Nc1ccc(-c2nc3ccccc3[nH]2)cc1)c1ccc2c(c1)OCO2,-18.4% (inactive)
15,CCN1CCN(C(=S)c2ccc(O)cc2)CC1,-2.73% (inactive)
16,O=C(CCc1ccccc1)Nc1cccc([S+](=O)([O-])Nc2ccccc2F)c1,0.363% (inactive)
17,O=C(NCCc1nc2ccccc2n1CCOc1ccc(Cl)cc1)C1CCCCC1,16.5% (inactive)
18,Cc1ccc(OCCn2c(CCNC(=O)C3CCOCC3)nc3ccccc32)cc1,7.79% (inactive)
19,Cc1cnc(-c2ccccc2C(F)F)nc1NCC1CN(c2cnccn2)C1,0.273% (inactive)
20,FC(F)(F)c1ccc(CSc2nc3ncc(Br)cc3[nH]2)cc1,5.35% (inactive)
